# The supplement of paper PMC4466140
# B1: unnamed (peptide)
# chain: LRWRHKFFLPAIAAI
# B2: unnamed (peptide)
# chain: YSRKKLPVVLSKMTL
# Experiments:
# Test in all cases: SPOT peptide array binding signal intensity (averaged, normalized) (arbitrary units (background-subtracted, floor 0; scale differs between SH3 domains)); higher = stronger binding of the SH3 domain to the peptide
# [1] = molecular target: CaNbp2
# In short: (§1)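 SH3 domains from four yeast species were expressed as GST fusions in E. coli BL21(DE3) and purified on glutathione Sepharose. Each was incubated at 10 μg/ml overnight at 4°C in TBS-based blocking buffer on cellulose membranes bearing synthetic 15-mer peptides, in which serines replaced cysteines. Bound protein was detected with anti-GST antibody, an HRP anti-mouse secondary and luminol, then imaged and quantified with Genespotter. The binding signal is the normalized, background-subtracted spot intensity averaged over replicates, in arbitrary units that are not the same from one domain to another.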
# [2] = molecular target: CaRvs167
# In short: as §1
# [3] = molecular target: CaRvs167-3
# In short: as §1
# [4] = molecular target: CaSho1
# In short: as §1
# [5] = molecular target: CaSla1-D1-D2
# In short: as §1
# [6] = molecular target: CaSla1-D3
# In short: as §1
# [7] = molecular target: ScAbp1
# In short: as §1
# [8] = molecular target: ScBbc1
# In short: as §1
# [9] = molecular target: ScBem1-D1
# In short: as §1
# [10] = molecular target: ScBzz1-D1
# In short: as §1
# [11] = molecular target: ScBzz1-D2
# In short: as §1
# [12] = molecular target: ScCyk3
# In short: as §1
# [13] = molecular target: ScFus1
# In short: as §1
# [14] = molecular target: ScHof1
# In short: as §1
# [15] = molecular target: ScHse1
# In short: as §1
# [16] = molecular target: ScLsb1
# In short: as §1
# [17] = molecular target: ScLsb2
# In short: as §1
# [18] = molecular target: ScLsb3
# In short: as §1
# [19] = molecular target: ScLsb4
# In short: as §1
# [20] = molecular target: ScMyo3
# In short: as §1
# [21] = molecular target: ScMyo5
# In short: as §1
# [22] = molecular target: ScNbp2
# In short: as §1
# [23] = molecular target: ScPex13
# In short: as §1
# [24] = molecular target: ScRvs167
# In short: as §1
# [25] = molecular target: ScSho1
# In short: as §1
# [26] = molecular target: ScSla1-D1-D2
# In short: as §1
# [27] = molecular target: ScSla1-D3
# In short: as §1
# [28] = molecular target: SpAbp1-D1
# In short: as §1
# [29] = molecular target: SpBbc1
# In short: as §1
# [30] = molecular target: SpBzz1-D1
# In short: as §1
# [31] = molecular target: SpBzz1-D2
# In short: as §1
# [32] = molecular target: SpCyk3
# In short: as §1
# [33] = molecular target: SpHof1
# In short: as §1
# [34] = molecular target: SpHof1-2
# In short: as §1
# [35] = molecular target: SpHof1-3
# In short: as §1
# [36] = molecular target: SpHse1
# In short: as §1
# [37] = molecular target: SpLsb1
# In short: as §1
# [38] = molecular target: SpLsb4
# In short: as §1
# [39] = molecular target: SpMyo1
# In short: as §1
# [40] = molecular target: SpNbp2
# In short: as §1
# [41] = molecular target: SpPex13
# In short: as §1
# [42] = molecular target: SpRvs167
# In short: as §1
# [43] = molecular target: SpSla1-D1-D2
# In short: as §1
# [44] = molecular target: SpSla1-D3
# In short: as §1
# [45] = molecular target: AgAbp1
# In short: as §1
# [46] = molecular target: AgBbc1
# In short: as §1
# [47] = molecular target: AgBem1-D1
# In short: as §1
# [48] = molecular target: AgBzz1-D1
# In short: as §1
# [49] = molecular target: AgBzz1-D2
# In short: as §1
# [50] = molecular target: AgCyk3
# In short: as §1
# [51] = molecular target: AgFus1
# In short: as §1
# [52] = molecular target: AgHof1
# In short: as §1
# [53] = molecular target: AgHse1
# In short: as §1
# [54] = molecular target: AgLsb1
# In short: as §1
# [55] = molecular target: AgLsb4
# In short: as §1
# [56] = molecular target: AgMyo5
# In short: as §1
# [57] = molecular target: AgNbp2
# In short: as §1
# [58] = molecular target: AgRvs167
# In short: as §1
# [59] = molecular target: AgSho1
# In short: as §1
# [60] = molecular target: AgSla1-D1-D2
# In short: as §1
# [61] = molecular target: AgSla1-D3
# In short: as §1
# [62] = molecular target: CaAbp1-D1
# In short: as §1
# [63] = molecular target: CaAbp1-D2
# In short: as §1
# [64] = molecular target: CaBbc1
# In short: as §1
# [65] = molecular target: CaBem1-D1
# In short: as §1
# [66] = molecular target: CaBzz1-D1
# In short: as §1
# [67] = molecular target: CaBzz1-D2
# In short: as §1
# [68] = molecular target: CaCyk3
# In short: as §1
# [69] = molecular target: CaFus1
# In short: as §1
# [70] = molecular target: CaHof1
# In short: as §1
# [71] = molecular target: CaHse1
# In short: as §1
# [72] = molecular target: CaLsb1
# In short: as §1
# [73] = molecular target: CaLsb4
# In short: as §1
# [74] = molecular target: CaMyo5
# In short: as §1
binder,measurement,setting,value
B1,SPOT peptide array binding signal intensity,[1],116
same,SPOT peptide array binding signal intensity,[2],12.8
same,SPOT peptide array binding signal intensity,[3],24
same,SPOT peptide array binding signal intensity,[4],228
same,SPOT peptide array binding signal intensity,[5],≤ 0
same,SPOT peptide array binding signal intensity,[6],3.12
same,SPOT peptide array binding signal intensity,[7],53.5
same,SPOT peptide array binding signal intensity,[8],0.875
same,SPOT peptide array binding signal intensity,[9],9.5
same,SPOT peptide array binding signal intensity,[10],4.5
same,SPOT peptide array binding signal intensity,[11],14.2
same,SPOT peptide array binding signal intensity,[12],18.5
same,SPOT peptide array binding signal intensity,[13],209
same,SPOT peptide array binding signal intensity,[14],1.25
same,SPOT peptide array binding signal intensity,[15],1040
same,SPOT peptide array binding signal intensity,[16],0.25
same,SPOT peptide array binding signal intensity,[17],≤ 0
same,SPOT peptide array binding signal intensity,[18],≤ 0
same,SPOT peptide array binding signal intensity,[19],4.25
same,SPOT peptide array binding signal intensity,[20],≤ 0
same,SPOT peptide array binding signal intensity,[21],≤ 0
same,SPOT peptide array binding signal intensity,[22],20.2
same,SPOT peptide array binding signal intensity,[23],≤ 0
same,SPOT peptide array binding signal intensity,[24],1.5
same,SPOT peptide array binding signal intensity,[25],759
same,SPOT peptide array binding signal intensity,[26],≤ 0
same,SPOT peptide array binding signal intensity,[27],≤ 0
same,SPOT peptide array binding signal intensity,[28],166
same,SPOT peptide array binding signal intensity,[29],1.75
same,SPOT peptide array binding signal intensity,[30],≤ 0
same,SPOT peptide array binding signal intensity,[31],≤ 0
same,SPOT peptide array binding signal intensity,[32],1
same,SPOT peptide array binding signal intensity,[33],33.1
same,SPOT peptide array binding signal intensity,[34],2.25
same,SPOT peptide array binding signal intensity,[35],830
same,SPOT peptide array binding signal intensity,[36],667
same,SPOT peptide array binding signal intensity,[37],≤ 0
same,SPOT peptide array binding signal intensity,[38],21.2
same,SPOT peptide array binding signal intensity,[39],≤ 0
same,SPOT peptide array binding signal intensity,[40],41.8
same,SPOT peptide array binding signal intensity,[41],6.25
same,SPOT peptide array binding signal intensity,[42],1
same,SPOT peptide array binding signal intensity,[43],2
same,SPOT peptide array binding signal intensity,[44],≤ 0
B2,SPOT peptide array binding signal intensity,[45],68
same,SPOT peptide array binding signal intensity,[46],21.5
same,SPOT peptide array binding signal intensity,[47],45.5
same,SPOT peptide array binding signal intensity,[48],82.5
same,SPOT peptide array binding signal intensity,[49],43.5
same,SPOT peptide array binding signal intensity,[50],3
same,SPOT peptide array binding signal intensity,[51],109
same,SPOT peptide array binding signal intensity,[52],28.8
same,SPOT peptide array binding signal intensity,[53],126
same,SPOT peptide array binding signal intensity,[54],223
same,SPOT peptide array binding signal intensity,[55],12
same,SPOT peptide array binding signal intensity,[56],3.25
same,SPOT peptide array binding signal intensity,[57],48.5
same,SPOT peptide array binding signal intensity,[58],3.5
same,SPOT peptide array binding signal intensity,[59],190
same,SPOT peptide array binding signal intensity,[60],57
same,SPOT peptide array binding signal intensity,[61],14.5
same,SPOT peptide array binding signal intensity,[62],444
same,SPOT peptide array binding signal intensity,[63],126
same,SPOT peptide array binding signal intensity,[64],15.8
same,SPOT peptide array binding signal intensity,[65],35.5
same,SPOT peptide array binding signal intensity,[66],197
same,SPOT peptide array binding signal intensity,[67],92.2
same,SPOT peptide array binding signal intensity,[68],8
same,SPOT peptide array binding signal intensity,[69],166
same,SPOT peptide array binding signal intensity,[70],2
same,SPOT peptide array binding signal intensity,[71],17.2
same,SPOT peptide array binding signal intensity,[72],16
same,SPOT peptide array binding signal intensity,[73],25.5
same,SPOT peptide array binding signal intensity,[74],4.75
same,SPOT peptide array binding signal intensity,[1],143
same,SPOT peptide array binding signal intensity,[2],16.7
same,SPOT peptide array binding signal intensity,[3],11.5
same,SPOT peptide array binding signal intensity,[4],131
same,SPOT peptide array binding signal intensity,[5],264
same,SPOT peptide array binding signal intensity,[6],131
same,SPOT peptide array binding signal intensity,[7],108
same,SPOT peptide array binding signal intensity,[8],11
same,SPOT peptide array binding signal intensity,[9],31
same,SPOT peptide array binding signal intensity,[10],67.5
same,SPOT peptide array binding signal intensity,[11],75
same,SPOT peptide array binding signal intensity,[12],9
same,SPOT peptide array binding signal intensity,[13],108
same,SPOT peptide array binding signal intensity,[14],4.5
same,SPOT peptide array binding signal intensity,[15],370
same,SPOT peptide array binding signal intensity,[16],191
same,SPOT peptide array binding signal intensity,[17],1100
same,SPOT peptide array binding signal intensity,[18],24.5
same,SPOT peptide array binding signal intensity,[19],12.5
same,SPOT peptide array binding signal intensity,[20],6
same,SPOT peptide array binding signal intensity,[21],6
same,SPOT peptide array binding signal intensity,[22],95
same,SPOT peptide array binding signal intensity,[23],150
same,SPOT peptide array binding signal intensity,[24],8.33
same,SPOT peptide array binding signal intensity,[25],2450
same,SPOT peptide array binding signal intensity,[26],300
same,SPOT peptide array binding signal intensity,[27],53.2
same,SPOT peptide array binding signal intensity,[28],243
same,SPOT peptide array binding signal intensity,[29],3
same,SPOT peptide array binding signal intensity,[30],137
same,SPOT peptide array binding signal intensity,[31],1.5
same,SPOT peptide array binding signal intensity,[32],4
same,SPOT peptide array binding signal intensity,[33],76.8
same,SPOT peptide array binding signal intensity,[34],27.2
same,SPOT peptide array binding signal intensity,[35],295
same,SPOT peptide array binding signal intensity,[36],77.8
same,SPOT peptide array binding signal intensity,[37],48
same,SPOT peptide array binding signal intensity,[38],40.5
same,SPOT peptide array binding signal intensity,[39],6
same,SPOT peptide array binding signal intensity,[40],49.5
same,SPOT peptide array binding signal intensity,[41],53
same,SPOT peptide array binding signal intensity,[42],8.67
same,SPOT peptide array binding signal intensity,[43],11.5
same,SPOT peptide array binding signal intensity,[44],41.5
